Assay results from PubChem BioAssay AID2570 (National Center for Advancing Translational Sciences (NCATS), 2010).
Where “and” joins values, the source holds several entries; their conditions need not be identical. Equal values may be shown once. Results filed as inconclusive are left out. A number with no mark means an inactive call. The call rests on the fitted dose curve; in most records, active means well fitted curve in the direction sought with a large enough effect; inconclusive means small, poorly fitted or top-dose-only effect, or another doubt; inactive means no such curve, though single readings can be large or run the other way.

target: Vasopressin V1b receptor (Homo sapiens) (UniProt P47901); experiment: Counterscreen Concentration-Response Assay for Antagonists of the Neuropeptide S Receptor: Vasopressin Receptor Calcium Signal Transduction; details: CHO-AVPR1B, vasopressin-stimulated calcium fluorescence, FDSS
Source text: NIH Chemical Genomics Center [NCGC] NIH Molecular Libraries Probe Production centers Network [MLPCN] MLPCN Grant: X01-DA026210-01 Assay Submitter (PI): Heilig, Markus Alexander NCGC Assay Overview: Neuropeptide S receptor (NPSR), previously known as GPR154, is a recently de-orphanized G protein coupled receptor. Its endogenous ligand is the 20 amino acids peptide Neuropeptide S (NPS). […] NPS and its receptor are found in various tissues. Specifically they are highly expressed in brain areas that have been implicated in modulation of arousal, stress and anxiety. Central administration of NPS in mice produces an unusual profile of activity by inducing wakefulness and arousal, while at the same time suppressing anxiety. Therefore, NPSR may represent a novel drug target for the treatment of sleep and anxiety disorders. To identify NPSR antagonists, we developed a cell-based assay with transfected NPS receptor. NPS can stimulate the production of cAMP as well as release intracellular calcium in Chinese hamster ovary cells stably expressing NPS receptor. This change in intracellular calcium can be detected using a calcium indicator dye on a calcium imaging plate reader system (FDSS). To validate the specific action of compounds on the NPS receptor, a counterscreen was developed that tests compounds' antagonism of AVPR1B vasopressin receptor stimulation by vasopressin. […] shares 27% identity with the NPS receptor.
NCGC Assay Protocol Summary: A Chinese hamster ovary (CHO) cell line stably expressing human vasopressin receptor (AVPR1B) was maintained in F-12 Kaighn's media (Invitrogen, Carlsbad, CA, 21127) supplemented with 10 % FBS, 100 units/ml penicillin, 100 ug/ml streptomycin and 250 ug/ml geneticin at 37C, 5% CO2 in a humidified atmosphere. Before the assay, aliquots of cells were frozen and stored at -135C. The assay was performed on a FDSS-7000 kinetic plate reader in 1536-well format. The maximums of kinetic fluorescence responses were converted into text files using the instrument's software data export utility. Data for antagonist response were normalized to the controls for basal activity (DMSO only) and 100% inhibition (no signal). AC50 values were determined from concentration-response data modeled with the standard Hill equation. CHO-V1B 1536-well FDSS assay protocol: (1) Frozen CHO-V1B cells were thaw, washed once with fresh media and resuspended in F-12 Kaighn's media supplemented with 10 % FBS, 100 units/ml penicillin and 100 ug/ml streptomycin. Cells were plated at 3 ul/well (1200 cells) to black, clear-bottom, tissue-culture treated 1536-well plates, and then cultured at 37C, 5 % CO2 for 16 to 30 hours. (2) Add 3 ul of calcium dye (from High Performance PBX Calcium Assay Kit, BD Biosciences). The calcium dye was prepared according to the manufactory's instruction. (3) Incubation at 37C, 5 % CO2 for 60 min. (4) Add 23 nl/well of compound in DMSO solution. The final titration for each compound was between 0.6 nM and 46 uM. (5) Load plates to FDSS-7000. The following steps were performed on FDSS-7000. (6) Record fluorescent background (Ex 480 nm, Em 520-560 nm) for 10 s. (7) Add 2 ul of stimulation reagent (1X HBSS buffer, 0.1% BSA, 60 nM vasopressin). Record antagonist response (Ex 480 nm, Em 520-560 nm) for 180 s. Keywords: MLSMR, MLPCN, NIH Roadmap, qHTS, NCGC, NPS, Neuropeptide S Antagonists

Sequence of Vasopressin V1b receptor (Homo sapiens) (P47901 whole entry, looked up): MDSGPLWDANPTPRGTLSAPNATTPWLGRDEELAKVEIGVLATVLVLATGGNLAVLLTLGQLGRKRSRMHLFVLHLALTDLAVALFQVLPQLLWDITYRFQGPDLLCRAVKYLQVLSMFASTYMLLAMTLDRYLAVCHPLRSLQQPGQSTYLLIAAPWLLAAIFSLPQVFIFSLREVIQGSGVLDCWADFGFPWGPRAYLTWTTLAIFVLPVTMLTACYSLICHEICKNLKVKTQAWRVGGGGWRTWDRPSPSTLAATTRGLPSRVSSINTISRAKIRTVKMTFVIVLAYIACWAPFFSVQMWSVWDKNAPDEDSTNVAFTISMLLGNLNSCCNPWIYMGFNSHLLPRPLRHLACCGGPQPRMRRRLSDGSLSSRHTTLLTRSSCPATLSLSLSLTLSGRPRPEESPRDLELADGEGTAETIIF

Compound	max response
COc1cccc(C2c3c(ncn(-c4ccccc4C(C)(C)C)c3=N)Oc3ccc4ccccc4c32)c1 (stereo not given)	9.94%
COc1ccc(C2c3ccc4ccccc4c3Oc3ncn(CCN4CCOCC4)c(=N)c32)cc1OC (stereo not given)	-8.9%
COc1cccc(C2c3c(ncn(Cc4cccs4)c3=N)Oc3ccc4ccccc4c32)c1 (stereo not given)	22.2%
COc1ccc(-n2cnc3c(c2=N)C(c2cccc(OC)c2)c2c(ccc4ccccc24)O3)cc1 (stereo not given)	-14.1%
CCC(C)(CCN1CCOCC1)N(Cc1cc2ccccc2n(C)c1=O)C(=O)C1CCCCC1 (stereo not given)	-9.76%
COc1ccc(C2c3c(N)nc(CCc4ccccc4)nc3Oc3ccc4ccccc4c32)cc1OC (stereo not given)	-20.6%
COc1cccc(C2c3c(ncn(-c4cccc(OC)c4)c3=N)Oc3ccc4ccccc4c32)c1 (stereo not given)	-13.6%
COc1ccc(C2c3c(nc(CCCc4ccccc4)[nH]c3=O)Oc3ccc4ccccc4c32)cc1OC (stereo not given)	12%
COc1cccc(C2c3c(ncn(-c4ccccc4SC)c3=N)Oc3ccc4ccccc4c32)c1 (stereo not given)	14.8%
COc1ccc(C2c3ccc(OCc4ccccc4)cc3Oc3ncn(CCN4CCOCC4)c(=N)c32)cc1OC (stereo not given)	-15.2%
Cc1c(P(=S)(c2ccccc2)c2ccccc2)c2ccccc2n1C(=O)Cc1ccccc1	5.72%
N=c1c2c(ncn1CCN1CCOCC1)Oc1ccc3ccccc3c1C2c1ccccc1 (stereo not given)	25.9%
COc1ccc(C2C3=C(N=CN(CCN4CCOCC4)C3N)Oc3ccccc32)cc1OC (stereo not given)	19.6%
COc1ccc(C2c3c(nc(CCc4ccccc4)[nH]c3=O)Oc3ccc4ccccc4c32)cc1OC (stereo not given)	1.09%
N#CC1=C(NC=NCc2ccccc2)Oc2ccc3ccccc3c2C1c1ccccc1 (stereo not given)	-19%
Cc1c(P(=S)(c2ccccc2)c2ccccc2)c2ccccc2n1Cc1ccccc1	0.753%
O=C(Nc1ncnc2c1C(c1ccccc1)c1c(ccc3ccccc13)O2)c1ccccc1 (stereo not given)	8.3%
O=C1OC(c2ccccc2)(c2ccccc2)N2CCN(C(=O)NCc3ccc(F)cc3)CC12 (stereo not given)	22.2% and 17.7%
COc1ccc(C2c3c(nc(Cc4ccccc4)[nH]c3=O)Oc3ccc4ccccc4c32)cc1OC (stereo not given)	14.7%
N=c1c2c(ccn1-c1ccccc1)Oc1ccc3ccccc3c1C2c1ccccc1 (stereo not given)	-28.3%

Compound	max response
COc1cccc(C2c3c(ncn(-c4ccc(-c5ccccc5)cc4)c3=N)Oc3ccc4ccccc4c32)c1 (stereo not given)	-10.6%
COc1ccc(C2c3c(nc(C)[nH]c3=O)Oc3ccc4ccccc4c32)cc1OC (stereo not given)	-25.8%
COc1cccc(C2c3c(ncn(-c4ccccc4C#N)c3=N)Oc3ccc4ccccc4c32)c1 (stereo not given)	2.63%
CCOC(=O)CCCC(=O)Nc1ncnc2c1C(c1ccccc1)c1c(ccc3ccccc13)O2 (stereo not given)	-39.8%
COc1cccc(C2c3c(ncn(-c4cccnc4)c3=N)Oc3ccc4ccccc4c32)c1 (stereo not given)	-4.29%
O=C(CCc1ccccc1)Nc1ncnc2c1C(c1ccccc1)c1c(ccc3ccccc13)O2 (stereo not given)	-23%
O=C(Cc1ccccc1)Nc1ncnc2c1C(c1ccccc1)c1c(ccc3ccccc13)O2 (stereo not given)	7.19%
COc1cccc(C2c3c(ncn(-c4ccc(C#N)cc4)c3=N)Oc3ccc4ccccc4c32)c1 (stereo not given)	-46.5%
COc1cccc(C2c3c(ncn(-c4ccccc4)c3=N)Oc3ccc4ccccc4c32)c1OC (stereo not given)	-5.77%
COc1cccc(C2c3c(ncn(-c4ccccn4)c3=N)Oc3ccc4ccccc4c32)c1 (stereo not given)	29.6%
Nc1ncnc2c1C(c1ccccc1)c1c(ccc3ccccc13)O2 (stereo not given)	4.27%
COc1cccc(C2c3c(ncn(-c4ccccc4Br)c3=N)Oc3ccc4ccccc4c32)c1 (stereo not given)	18.9%
Cc1c(P(=S)(c2ccccc2)c2ccccc2)c2ccccc2n1CCc1ccccc1	-38.1%
COc1cccc(C2C(C#N)=C(NC(=O)NCc3ccccc3)Oc3ccc4ccccc4c32)c1 (stereo not given)	-21.8%
COc1ccc2c(c1)Oc1ncn(CCN3CCOCC3)c(=N)c1C2c1ccc(OC)c(OC)c1 (stereo not given)	-21.2%
COc1cccc(C2c3c(ncn(CCN4CCOCC4)c3=N)Oc3ccc4ccccc4c32)c1 (stereo not given)	-2.37%
N=c1c2c(ccn1CCc1ccccc1)Oc1ccc3ccccc3c1C2c1ccccc1 (stereo not given)	11.4%
COc1ccc(C2c3c(n(CCCc4ccccc4)cnc3=N)Oc3ccc4ccccc4c32)cc1OC (stereo not given)	-23.2%
N=c1c2c(ccn1CCCc1ccccc1)Oc1ccc3ccccc3c1C2c1ccccc1 (stereo not given)	-23.7%
COc1cccc(C2c3c(ncn(-c4ccccc4C)c3=N)Oc3ccc4ccccc4c32)c1 (stereo not given)	-2.54%
